# A selection: hits, their analogues and other compounds. The true share with any hit is near 19%.
# TDP1 block: blocks human tyrosyl-DNA phosphodiesterase 1; hit rate 0.28% among 350,000; recombinant TDP1, AlphaScreen DNA substrate cleavage; Potency, µM (doses to about 130 µM), without a hit: top-dose activity change, negative = inhibition, hits mostly inhibitors; note: potency is the fitted concentration of half-maximal effect; nearly all actives have a fitted effect of over 40% in size
# Target sequence (Q9NUW8 whole entry, looked up): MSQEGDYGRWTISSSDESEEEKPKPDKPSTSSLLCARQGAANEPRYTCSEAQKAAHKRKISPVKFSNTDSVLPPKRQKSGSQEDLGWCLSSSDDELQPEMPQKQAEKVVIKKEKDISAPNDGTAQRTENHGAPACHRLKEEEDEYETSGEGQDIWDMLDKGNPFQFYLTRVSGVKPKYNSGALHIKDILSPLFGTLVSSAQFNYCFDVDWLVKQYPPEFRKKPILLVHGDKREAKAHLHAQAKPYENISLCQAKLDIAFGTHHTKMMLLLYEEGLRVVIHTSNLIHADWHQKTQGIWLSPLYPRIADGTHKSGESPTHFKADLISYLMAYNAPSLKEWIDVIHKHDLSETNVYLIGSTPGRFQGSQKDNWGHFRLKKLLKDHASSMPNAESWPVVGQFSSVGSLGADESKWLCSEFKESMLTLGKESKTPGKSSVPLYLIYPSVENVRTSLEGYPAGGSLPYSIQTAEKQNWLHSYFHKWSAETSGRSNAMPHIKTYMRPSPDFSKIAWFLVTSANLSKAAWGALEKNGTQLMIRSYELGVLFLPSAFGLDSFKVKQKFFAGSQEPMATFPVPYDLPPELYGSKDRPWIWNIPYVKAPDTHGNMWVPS
#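 AlphaScreen read-out: signal falls as enzyme removes the 3' tyrosine-FITC from a 5'-biotinylated DNA oligo (15 nM, 5 min, RT). Enzyme was E. coli-made recombinant Tdp1 at 1 nM, exposed to compound for 15 min beforehand; beads 10 ug/ml, 10 min.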
# TDP1 cell CPT: DT40-hTDP1 cell growth loss with CPT; chicken DT40 Tdp1-/-;hTDP1 cells + 20 nM CPT, ATP luminescence, 48 h; Potency, µM (highest dose often 46.2 µM), without a hit: at the highest dose activity change, negative = growth inhibition, hits mostly inhibitors; hit rate 12% among 420,000; note: potency is the fitted concentration of half-maximal effect; nearly all actives have a fitted effect of over 55% in size
#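 Cell growth measured by CellTiter-Glo luminescence after a minimum 48 h, 37 C compound exposure with 20 nM CPT in Tdp1-knockout DT40 cells stably expressing hTDP1, seeded 400/well; qHTS titration format.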
# DT40 TDP1 no CPT: qHTS for Inhibitors of human tyrosyl-DNA phosphodiesterase 1 (TDP1): qHTS in cells in absence of CPT; DT40 Tdp1-/- hTDP1 cells, no CPT, ATP luminescence, 48 h; Potency, µM (titrated, usually from 46.2 µM), without a hit: at the top dose activity change, negative = growth inhibition, most hits filed as inhibitors; hit rate 15% among 420,000; note: potency is the fitted concentration of half-maximal effect; nearly all actives have a fitted effect of over 55% in size
#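 A cellular qHTS used chicken DT40 cells lacking endogenous Tdp1 but carrying stably transfected human TDP1. Compounds were applied without camptothecin, and cell growth kinetics were judged by ATP-dependent luminescence after ≥48 hr.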
# IL1B secr inh: inflammasome signaling inhibition, IL-1 beta readout. THP-1 LPS/ATP IL-1B secretion, AlphaLISA, 16 h; active compounds read low. activity change, % at 57.5 µM. hit rate 4.7% among 360,000; in the data active = activity change below about -50%; inconclusive = mostly about -30% to -49%
#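 THP-1 cells pretreated 1 hr with compounds (up to 57.5 uM final), then stimulated with LPS (250 ng/mL final) plus ATP (1.25 mM final); secreted IL-1B measured by AlphaLISA after 16 hr, decreased signal indicating inhibition.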
# Giardia killer: kills Giardia lamblia. Giardia lamblia trophozoite viability. activity change, % at 7.66 µM, hits read low. hit rate 0.15% among 340,000. AID 540267; in the data active = activity change below about -80%; inconclusive = between about -30% and that limit;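 note: parasites exposed to compound for two days anaerobically before the ATP read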
#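 Killing of trophozoites was scored by loss of ATP luminescence after a 48 hrs anaerobic exposure to compounds at 37 deg C, using 100 cells per well.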
# ELG1 repair inh: blocks ELG1-dependent DNA repair in HEK293T cells; HEK293T ELG1-luciferase reporter, luminescence, 16 h; DNA damage induced by 5-fluorouridine; Potency, µM (top dose mostly 46.1 µM), for inactives: at the highest dose activity change, negative = inhibition, hits mostly inhibitors; hit rate 2.3% among 330,000; AID 504467; note: potency is the fitted concentration of half-maximal effect; nearly all actives have a fitted effect of over 55% in size
#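 Quantitative HTS, concentration-response format. 2,000 cells/well co-treated with 5-fluorouridine and compound, 16 hr in 5% CO2 at 37 °C; ONE-Glo luminescence read after 30 min.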
# Starred values were filed as active, the others as inactive; ? = inconclusive; nt = no result shown; [ ] = remark or other dose. Unless noted, calls come from the whole dose curve; as a rule, active = well fitted curve in the direction sought with a large enough effect; inconclusive = small, poorly fitted or top-dose-only effect, or another doubt; inactive = no such curve, though single readings can be large; an effect the other way counts as inactive or inconclusive. % is set by controls: 0 for no effect and ±100 for the full control effect.
SMILES,TDP1 block,TDP1 cell CPT,DT40 TDP1 no CPT,IL1B secr inh,Giardia killer,ELG1 repair inh
O=C(N/N=C/c1cccc(O)c1)c1ccc(NC(=O)C2CCCCC2)cc1,nt,?,?,-2.4,-6.3,-6.1%
Cc1ccc(NS(=O)(=O)c2cccc(C(=O)NC3CCN(Cc4ccccc4)CC3)c2)c(C)c1,nt,9.2µM*,?,?,-3.6,nt
CCCOc1ccc(C2C(C(=O)c3ccc(C)o3)=C(O)C(=O)N2Cc2ccco2)cc1 (stereo not given),10.1%,?,?,18.3,-7.4,2.5%
COc1ccc(S(=O)(=O)Nc2ccc3cn[nH]c3c2)cc1C,-2.5%,-18.1%,?,26.1,10.6,?
Cc1ccc2sc(N(CCN(C)C)C(=O)c3ccc4ccccc4c3)nc2c1C,11.4%,?,-17.8%,-22.7,8.6,?
CC(C)(C)S(=O)N1Cc2cc(CO)cc(CCO)c2[C@H]1CCO (stereo not given in full),nt,1.1%,6.5%,51.8,1.7,nt
Cc1[nH]c2ccccc2c1C1=CC(=O)C=CC1=O,nt,1.64µM*,1.84µM*,-101.1*,3.4,nt
Cc1ccc(CNc2ncnc3cc(Cl)ccc23)o1,2.8%,10.3µM*,13µM*,-17.8,-2.3,-18.5%
Clc1ccc(CSCCc2ccncc2)cc1,7.5%,?,?,-10.6,13.7,?
CCCCOc1ccc(C(=O)NCCN2CCC(n3c(=O)[nH]c4ccccc43)CC2)cc1,nt,?,?,-16.8,nt,nt
Cc1ccc(C(O)c2ncc(-c3ccc4ccccc4c3)[nH]2)cc1F (stereo not given),nt,29.1µM*,18.4µM*,0.3,nt,nt
Nc1ccccc1Nc1cc(-c2ccccc2)nn1-c1cccc(Cl)c1,6.5%,-15.4%,?,-52.1*,13.0,?
COc1cc(C(=O)NCCOc2cc(C)cc(C)c2)c(Br)c(OC)c1OC,5.9%,16.4µM*,?,11.1,-15.4,-26.3%
CO[C@@H](CCOCc1ccccc1)C[C@H]1O[C@H](C(=O)OC(C)C)C=C[C@@H]1C,1.2%,nt,nt,nt,nt,nt
CCc1nnc(NC(=O)c2sc3nc4cc(C)ccc4cc3c2N)s1,?,2.59µM*,2.91µM*,-0.3,-20.0,-5.3%
Cc1ccc(CNc2ncnc3cc(Cl)ccc23)cc1,nt,25.9µM*,18.4µM*,0.7,-7.4,?
COC(=O)c1cc(Cn2nc(C(=O)O)c3ccccc3c2=O)oc1C,nt,-1.6%,4.9%,32.0,10.4,12.1%
COc1ccc([C@H]2/C=C\CN(S(=O)(=O)/C=C/c3ccccc3)[C@@H](C)C(=O)N2Cc2ccc(F)cc2)cc1,nt,?,20.6µM*,12.2,-1.1,nt
O=C1c2ccccc2[C@@H]2Cc3csc[n+]3[C@H]12,nt,3.66µM*,5.17µM*,?,nt,nt
Cn1cc(S(=O)(=O)N2CCCCCC2)cc1C(=O)NCc1ccc(F)cc1,-1.8%,-24.8%,?,nt,nt,nt
CCOCCCNS(=O)(=O)c1ccc(NC(=O)Cc2c(F)cccc2Cl)cc1,nt,2.6%,-17.4%,3.8,-5.9,-1.6%
O=C(NC(=O)c1c(F)cccc1F)Nc1cccc(Oc2ncc(Cl)cn2)c1,nt,?,5.8µM*,0.0,10.5,nt
COCC(=O)Nc1nnc(COc2ccc(Cl)cc2)s1,2.5%,-8.8%,-9.7%,-0.5,11.6,?
CC(C)c1ccc(Nc2nc(Cl)nc(NCc3ccco3)n2)cc1,3.8%,?,?,20.9,0.2,9.8%
Cc1[nH][nH]c(=O)c1C(c1ccc(-c2ccc(F)cc2)o1)c1c(C)[nH][nH]c1=O,10.3%,?,?,?,-7.7,-0.9%
SMILES,TDP1 block,TDP1 cell CPT,DT40 TDP1 no CPT,IL1B secr inh,Giardia killer,ELG1 repair inh
CCN(CC)c1ccc(NC(=O)CCCN2C(=O)C(c3ccccc3)Oc3cccnc32)c(C)c1 (stereo not given),-7.7%,18.4µM*,10.3µM*,nt,nt,nt
O=S(=O)(c1ccc(OC(F)(F)F)cc1)N1CCC(O)(c2cccc(C(F)(F)F)c2)CC1,nt,?,?,12.4,3.4,-0.2%
Cc1[nH][nH]c(=O)c1C(c1ccccc1[N+](=O)[O-])C(C#N)C#N (stereo not given),5.0%,?,-27.7%,-145.6*,-10.4,5.1%
COc1cc(-c2nnc(SCC(=O)N(C)C3CCCCC3)o2)cc(OC)c1OC,8.6%,11.6µM*,5.8µM*,nt,nt,nt
CCOC(=O)/C(=N\Nc1ccc(Br)cc1)N1CC(C)OC(C)C1 (stereo not given),7.5%,-0.9%,-23.8%,-5.2,-4.8,-2.4%
Cc1cc(N2CCN(c3ccc(C(F)(F)F)cc3[N+](=O)[O-])CC2)c2ccccc2n1,9.2%,?,20.6µM*,-27.5,-5.8,?
C/C(=N\Nc1cc(N2CCOCC2)nc(C)n1)c1ccc(F)cc1,nt,?,?,?,-1.6,?
COc1cc(C(=O)N2CCCc3ccccc32)cc(OC)c1OC,2.5%,18.4µM*,20.6µM*,35.5,-2.7,?
O=C(CN1CCN(S(=O)(=O)c2ccc3ccccc3c2)CC1)Nc1ccc2c(c1)CCC2,5.5%,23.1µM*,?,2.5,16.0,?
O=[N+]([O-])c1ccc(N2CCCC2)nc1,0.0%,0.2%,-10.3%,nt,-4.4,0.7%
Cc1nc2cncnc2n(C2CC2)c1=O,nt,0.2%,2.7%,nt,nt,nt
CCC1=C(OC(=O)N(CC)CC)N2C(=O)OC(=NCCc3c[nH]c4ccccc34)[C@]2(Cc2ccccc2)[C@H]2C1=CC[C@H]1C(=O)N(C)C(=O)[C@H]12,14.1%,?,?,-52.5*,-11.5,-5.1%
CCOC(=O)C1CCN(C(C(=O)NC2CCCC2)c2ccc(C)cc2)CC1 (stereo not given),4.9%,?,-27.0%,-1.1,-19.9,-6.5%
COc1ccc(OC)c(C2=Nn3c(nnc3-c3cc(OC)c(OC)c(OC)c3)SC2)c1,8.3%,20.6µM*,16.4µM*,0.0,6.4,?
Cc1ccccc1CSc1nnc2[nH]c(=O)cc(C)n12,0.0%,4.8%,-1.6%,nt,nt,nt
O=C(N[C@H]1C/C=C\C[C@@H](CC(=O)N(CCO)Cc2ccccc2)C(=O)NC[C@H](c2ccccc2)OC1=O)OCC1c2ccccc2-c2ccccc21,-3.2%,3.66µM*,4.11µM*,13.7,?,?
COc1ccc(-c2nc3cc(NC(=O)c4cc5ccccc5o4)ccc3o2)cc1,4.0%[12.3 µM],?,16.4µM*,nt,nt,nt
COc1ccc(NC(=O)c2cc(C3CCCCN3C(=O)c3cc(F)ccc3C)on2)c(C)c1 (stereo not given),nt,11.6µM*,8.2µM*,26.7,nt,nt
Fc1ccc(-[n+]2nc(Nc3ccccc3)sc2-c2c3ccccc3cc3ccccc23)cc1,nt,5.8µM*,3.66µM*,-89.4*,7.1,4.61µM*
CCOC(=O)c1nc2ccc(C)cc2c2c1C1CC(c3c(Cl)cccc31)N2C(=O)OCc1ccccc1 (stereo not given),nt,14.6µM*,18.4µM*,11.4,nt,nt
C[C@H]1CN(c2ccc(Br)cc2)C(=O)[C@@H]1CC(=O)Nc1ccccc1,nt,?,?,4.8,nt,nt
CCOC(=O)c1c(CN(CC)CC)n(-c2ccccc2)c2ccc(O)cc12,nt,?,?,-60.3*,-24.0,0.0%

# Screening data: PubChem, National Center for Advancing Translational Sciences (NCATS)
